Data as given in the supplement of paper PMC8726507.

tested on: Plasmodium falciparum NF54-HGL (transmission to Anopheles stephensi); experiment: percentage of barcode signal found in uninfected mosquitoes (transmission-blocking activity); higher = stronger blocking of transmission to mosquito, active = 80 or more; conditions: 10 µM; gametocyte preincubation time 24 h; readout time post-feed 8 days
Method: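 The mixture was fed to Anopheles stephensi in 96-well plates as blood meals tagged with DNA-barcoded Asaia bacteria. Eight days later, mosquitoes were classed infected or uninfected by luminescence (mean + 5 SD of unfed controls). Barcodes were quantified by Luminex MagPlex-TAG in the pooled uninfected and infected Asaia cultures, background-corrected, and the score is % of barcode signal in uninfected mosquitoes = 100*Iu/(Iu+Ii).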

Compound | percentage of barcode signal found in uninfected mosquitoes
O=C(c1[nH]nc2c1CCCC2)N1CCN(Cc2ccc3c(c2)OCO3)CC1 | 9.05% (inactive)
O=C(Cn1ccnc1[N+](=O)[O-])NCc1ccccc1 | 70% (inactive)
COc1cncc(-c2cncc(N3CCN(c4ccncc4)CC3)n2)c1 | 63.9% (inactive)
Cc1cc(Nc2ccncc2)n2nc(C)c(-c3ccccc3Cl)c2n1 | 53.9% (inactive)
CCCS(=O)(=O)N1CCC(CO)(Cc2ccccc2C(F)(F)F)CC1 | 39.3% (inactive)
Cc1nnc(NCc2cccc(Cl)c2)c2ccccc12 | 34.2% (inactive)
Cc1cc(C(=O)Nc2cnn(Cc3ccc(Cl)cc3Cl)c2)no1 | 42.7% (inactive)
O=C(NC1CCCCC1)N1CCN(Cc2ccc3c(c2)OCO3)CC1 | -0.671% (inactive)
O=C(C(Cc1c[nH]c2ccccc12)NS(=O)(=O)c1ccc(Cl)cc1)N1CCCCC1 (stereo not drawn) | 62.5% (inactive)
O=C(c1ccco1)N(CCCn1ccnc1)c1nc2c(Cl)cccc2s1 | 17.2% (inactive)
CCCNC(=O)N1CCC2(CC1)CC(=O)c1cc(C)ccc1O2 | 11.9% (inactive)
c1ccc(-c2[nH]c3ccccc3c2C(c2ccccn2)N2CCCC2)cc1 (stereo not drawn) | 82.6% (active)
Cc1ccc2oc(-c3cc(NC(=O)Cc4ccccc4)ccc3Cl)nc2c1 | 24% (inactive)
O=C(Nc1ccc2c(c1)B(O)OC2)c1ccccc1C(F)(F)F | 84.1% (active)
O=C(Nc1nnc(-c2ccc(Cl)cc2)o1)c1cccc(C(F)(F)F)c1 | -0.664% (inactive)
COc1ccc(-c2cnc3ccc(N4CCCC4)nn23)cc1OC | 75.3% (inactive)
Cc1ccc2[nH]c3c(NCCN(C)C)ncnc3c2c1 | 40.6% (inactive)
COC(=O)c1cccc2oc(-c3cccc(OC)c3NC(=O)c3cc(-c4ccccc4)on3)nc12 | 31% (inactive)
